Data: PubChem BioAssay (NCATS)
Inconclusive results are not listed. Activity calls are given as the source filed them. Calls follow the shape of the dose curve; as a rule, active = well fitted curve in the direction sought with a large enough effect; inconclusive = small, poorly fitted or top-dose-only effect, or another doubt; inactive = no such curve, though single readings can be large; an effect the other way counts as inactive or inconclusive.

Experiments:
[1] = tested on: Zika virus NS2B-NS3 protease (linked construct); assay: Primary screen NINDS Rhodamine qHTS for Zika virus inhibitors (AID 1347160); also: nearly all actives have a fitted effect of over 55% in size
Summary of the method: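 Percent inhibition, normalized to uninhibited and enzyme-free controls, is fitted to a 4-parameter Hill equation. Fluorescence change comes from a 15-min cleavage of 1.5 microM bis-peptide Rhodamine110 substrate by 25 nM linked NS2B-NS3 at room temperature.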

[2] = biological target: Glutathione peroxidase 1 (Homo sapiens) (UniProt P07203); assay: Primary qHTS Assay for Inhibitors of Recombinant Selenoprotein Glutathione Peroxidase 1 (GPX1) (AID 1845191); also: nearly all actives have a fitted effect of over 65% in size
Glutathione peroxidase 1 (Homo sapiens), sequence (P07203 whole entry, looked up): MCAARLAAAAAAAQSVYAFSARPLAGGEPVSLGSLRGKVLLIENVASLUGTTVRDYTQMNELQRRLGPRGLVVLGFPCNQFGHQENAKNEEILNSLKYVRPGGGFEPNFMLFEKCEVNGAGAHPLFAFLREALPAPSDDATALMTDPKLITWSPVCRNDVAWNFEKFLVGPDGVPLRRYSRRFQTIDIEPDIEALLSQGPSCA
Summary of the method: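 Recombinant GPX1 (10 nM final) was preincubated with compound for 30 min at room temperature, then reacted with 1 mM GSH, 0.5 mM CHP, 0.5 mM NADPH and 100 nM glutathione reductase; NADPH fluorescence (340/450 nm) was read at 0 and 15 min.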

[3] = biological target: Phospholipid hydroperoxide glutathione peroxidase GPX4 (Homo sapiens) (UniProt P36969); assay: Primary qHTS Assay for Inhibitors of Recombinant Selenoprotein Glutathione Peroxidase 4 (GPX4) (AID 1845192); also: % is scaled to controls: 0 for no effect and ±100 for the full control effect; nearly all actives have a fitted effect of over 65% in size
Phospholipid hydroperoxide glutathione peroxidase GPX4 (Homo sapiens), sequence (P36969 whole entry, looked up): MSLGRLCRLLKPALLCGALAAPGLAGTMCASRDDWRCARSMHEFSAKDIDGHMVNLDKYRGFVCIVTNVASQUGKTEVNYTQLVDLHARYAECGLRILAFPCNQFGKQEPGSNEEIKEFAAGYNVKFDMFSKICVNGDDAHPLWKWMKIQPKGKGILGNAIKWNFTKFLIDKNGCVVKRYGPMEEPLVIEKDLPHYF
Summary of the method: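 GR-coupled readout: 100 nM GR, 1 mM GSH, 0.5 mM NADPH; NADPH fluorescence (ex 340/em 450 nm) read at t=0 and after 15 min RT. GPX4 200 nM, preincubated 30 min with compound; substrate 0.5 mM CHP.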

[4] = biological target: Luciferin 4-monooxygenase (Photinus pyralis) (UniProt P08659); assay: Primary firefly luciferase (FLuc) qHTS assay for identification of artifact compounds. (AID 1845220); details: outcome: dose series up to 54.1 µM unless noted; also: nearly all actives have a fitted effect of over 60% in size
Summary of the method: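 In this counter-screen for luciferase artifacts, test compounds met substrate (10 uM each luciferin and ATP) before 10 nM enzyme started the reaction. Light output was measured 5 min later.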

[5] = Primary fluorescence-based thiol-reactive (MSTI) qHTS assay for identification of artifact compounds. (AID 1845221); also: nearly all actives have a fitted effect of over 65% in size; also: potency is read from the fitted curve at half-maximal effect
Summary of the method: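 Probe: MSTI 4 uM, PBS pH 7.4, 2% DMSO. Incubation 1 h, RT, light-protected. Readout fluorescence 525/598 nm.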

[6] = tested on: Nanoluciferase (engineered Oplophorus gracilirostris luciferase); assay: Primary Nanoluciferase (NLuc) qHTS assay for identification of artifact compounds. (AID 1845222);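 also: NLuc secreted into diluted conditioned medium of S16 cells; 0% = DMSO and -100% = no enzyme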
Summary of the method: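 Using secreted nanoluciferase in S16 culture medium (0.22 um filtered, 1:55 dilution), compounds were preincubated 15 min at RT. Signal was generated with Nano-Glo reagent (1:100) over 5 min.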

[7] = Primary redox qHTS assay for identification of artifact compounds. (AID 1845223);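 also: 0% = DMSO and 100% = reference compound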
Summary of the method: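 Amplex Red (25 uM) and HRP (250 mU/mL) in HBSS, with compounds for 15 min, then 250 uM DTT for 30 min, room temperature, dark. Fluorescence 525/598 nm read; normalized to DMSO and 10 uM DA3003; Hill fit.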

[8] = tested on: CRL-7250; assay: Cytotoxic Profiling of Annotated Libraries Using Quantitative High-Throughput Screening (AID 1296008); details: Five cell lines viability, CellTiter-Glo ATP luminescence, 48-72 h; max response: hits give low values; also: nearly all actives have a fitted effect of over 60% in size; also: potency is read from the fitted curve at half-maximal effect; as to max response: % is scaled to controls: 0 for no effect and ±100 for the full control effect
Summary of the method: (§1)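 Compounds were pin-transferred onto cells and incubated 48 or 72 hr at 37 degree Celsius, 95% humidity. CellTiter-Glo was added, plates sat 10 min at room temperature, then ATP-coupled luminescence was imaged as the viability read-out.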

[9] = tested on: KB-3-1; assay: as above; details: Five cell lines viability, CellTiter-Glo ATP luminescence, 48-72 h; max response: hits give low values
Summary of the method: as §1

[10] = tested on: CASKI; assay: Primary qHTS to identify gynecologic anti-cancer compounds using libraries of approved drugs and bioactive compounds (AID 1345084); details: Gynecologic cancer cell panel viability, ATPlite luminescence, 48 h; series mostly up to 57.5 µM; also: nearly all actives have a fitted effect of over 55% in size; also: potency is read from the fitted curve at half-maximal effect
Summary of the method: (§2)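 Cell viability after 48 h drug treatment, ATPlite luminescence readout; five doses.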

[11] = tested on: JEG-3; assay: as above; details: Gynecologic cancer cell panel viability, ATPlite luminescence, 48 h; series mostly up to 57.5 µM
Summary of the method: as §2

[12] = tested on: Tov-21-G; assay: as above; details: Gynecologic cancer cell panel viability, ATPlite luminescence, 48 h; series mostly up to 57.5 µM
Summary of the method: as §2

[13] = biological target: Calcium and integrin-binding protein 1 (Homo sapiens) (UniProt Q99828); assay: Primary qHTS for Identification of Calcium Integrin Binding Protein 1 (CIB1) Competitor (AID 1508620);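 also: GST tagged CIB1 binding a fluorescein labelled alphaIIb integrin peptide tracer; top concentration of the series differs between compounds; % is scaled to controls: 0 for no effect and ±100 for the full control effect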
Calcium and integrin-binding protein 1 (Homo sapiens), sequence (Q99828 whole entry, looked up): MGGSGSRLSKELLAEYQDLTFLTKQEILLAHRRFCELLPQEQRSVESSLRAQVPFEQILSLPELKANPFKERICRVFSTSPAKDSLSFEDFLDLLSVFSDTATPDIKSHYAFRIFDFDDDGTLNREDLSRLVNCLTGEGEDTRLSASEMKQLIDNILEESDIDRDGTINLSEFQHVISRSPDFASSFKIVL
Summary of the method: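 Fluorescence polarization competition: CIB1-GST (1 uM final) preincubated with compound 15 min at room temperature, then FITC-labeled alphaIIb peptide (100 nM final) added for another 15 min. Polarization read at Ex 480/Em 540.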

[14] = tested on: C33A; assay: Primary qHTS to identify gynecologic anti-cancer compounds using libraries of approved drugs and bioactive compounds (AID 1345084); details: Gynecologic cancer cell panel viability, ATPlite luminescence, 48 h; series mostly up to 57.5 µM; also: nearly all actives have a fitted effect of over 55% in size; also: potency is read from the fitted curve at half-maximal effect
Summary of the method: as §2

[15] = tested on: CAOV3; assay: as above; details: Gynecologic cancer cell panel viability, ATPlite luminescence, 48 h; series mostly up to 57.5 µM
Summary of the method: as §2

[16] = tested on: Hek293T; assay: as above; details: Gynecologic cancer cell panel viability, ATPlite luminescence, 48 h, control line for the selectivity index; series mostly up to 57.5 µM
Summary of the method: as §2

[17] = tested on: OV90; assay: as above; details: Gynecologic cancer cell panel viability, ATPlite luminescence, 48 h; series mostly up to 57.5 µM
Summary of the method: as §2

[18] = tested on: PA-1; assay: as above; details: Gynecologic cancer cell panel viability, ATPlite luminescence, 48 h; series mostly up to 57.5 µM
Summary of the method: as §2

[19] = tested on: Tov112D; assay: as above; details: Gynecologic cancer cell panel viability, ATPlite luminescence, 48 h; series mostly up to 57.5 µM
Summary of the method: as §2

[20] = tested on: Es-2; assay: as above; details: Gynecologic cancer cell panel viability, ATPlite luminescence, 48 h; series mostly up to 57.5 µM
Summary of the method: as §2

CC1=CC(=O)[C@@H](O)[C@@]2(C)C1C[C@H]1OC(=O)[C@H](O)[C@@]3(O)[C@@H](C)[C@@H](O)[C@H](O)C2[C@@]13C (stereo not given in full)
inactive: Potency [1] | Potency [2] | Potency [3] | outcome [4] | Potency [5] | Potency [6] | Potency [7] | Potency [10] | Potency [11]
active: Potency [8] 2.86 µM | Potency [9] 6.4 µM | Potency [12] 11.2 µM

C=C(C)C(=O)O[C@H]1[C@@H]2[C@H](C)C(=O)O[C@@H]2C[C@@H](C)[C@@H]2C=CC(=O)[C@]21C
active: Potency [8] 2.86 µM | Potency [9] 3.21 µM | Potency [14] 12.6 µM | Potency [15] 10 µM | Potency [16] 5.62 µM | Potency [17] 3.55 µM | Potency [18] 3.16 µM | Potency [12] 8.91 µM | Potency [19] 8.91 µM
inactive: Potency [1] | Potency [13] | Potency [2] | Potency [3] | outcome [4] | Potency [5] | Potency [6] | Potency [7]

COc1cc(C(=O)N2CC[C@@H](O)[C@@H](N)C2)cc2nc(-c3cc4ccccc4n3CC3CC3)n(C)c12
inactive: Potency [13] | Potency [2]
active: Potency [8] 20.9 µM

CN1C(=O)N(c2ccc(C#N)c(C(F)(F)F)c2)C(=O)[C@@]1(CO)c1ccccc1
inactive: Potency [1] | Potency [2] | Potency [3] | outcome [4] | Potency [5] | Potency [6] | Potency [7] | outcome [8] | max response [9] 2.44% | Potency [14] | Potency [15] | Potency [10] | Potency [20] | Potency [16] | Potency [11] | Potency [17] | Potency [18] | Potency [12] | Potency [19]

C[C@]12CC[C@H](O)C[C@@]1(O)CC[C@@H]1[C@@H]2CC[C@]2(C)[C@@H](c3ccc(=O)oc3)CC[C@]12O
active: Potency [8] 0.0052 µM
inactive: Potency [1] | Potency [5] | Potency [6] | Potency [7] | Potency [14] | Potency [15] | Potency [10] | Potency [20] | Potency [16] | Potency [11] | Potency [17] | Potency [18] | Potency [12] | Potency [19]

CN=C(NS(=O)(=O)c1ccc(Cl)cc1)N1C[C@H](c2ccccc2)C(c2ccc(Cl)cc2)=N1
inactive: Potency [1] | Potency [3] | outcome [4] | Potency [5] | Potency [6] | Potency [7] | outcome [8] | max response [9] -19.1% | Potency [14] | Potency [15] | Potency [10] | Potency [20] | Potency [16] | Potency [11] | Potency [17] | Potency [18] | Potency [12] | Potency [19]

c1ccc([C@@H]2C[C@H]2NC2CCNCC2)cc1
inactive: Potency [1] | Potency [2] | Potency [3] | outcome [4] | Potency [5] | Potency [7] | max response [8] -8.87% | max response [9] -11.5% | Potency [14] | Potency [15] | Potency [10] | Potency [20] | Potency [16] | Potency [11] | Potency [17] | Potency [18] | Potency [12] | Potency [19]

CCCCCCC1C(=O)O[C@H](C)[C@H](NC(=O)c2cccc(NC=O)c2O)C(=O)O[C@@H](C)[C@@H]1OC(=O)CC(C)C (stereo not given in full)
inactive: Potency [13] | Potency [3] | Potency [6] | Potency [11] | Potency [19]
active: Potency [5] 1.89 µM | Potency [8] 0.58 µM | Potency [15] 3.16 µM | Potency [10] 1 µM | Potency [20] 0.355 µM | Potency [17] 0.355 µM

CC(C)[C@H]1OC(=O)[C@H](Cc2ccccc2)N(C)C(=O)[C@@H](C(C)C)OC(=O)[C@H](Cc2ccccc2)N(C)C(=O)[C@@H](C(C)C)OC(=O)[C@H](Cc2ccccc2)N(C)C1=O
inactive: Potency [1] | Potency [13] | outcome [4] | Potency [5] | Potency [6] | Potency [14] | Potency [15] | Potency [10] | Potency [20] | Potency [11] | Potency [17] | Potency [12] | Potency [19]
active: Potency [8] 4.85 µM | Potency [18] 7.94 µM

CN1C(=O)[C@@H](Cc2c[nH]c3ccccc23)N=C(c2ccccc2F)c2ccccc21
inactive: Potency [1] | Potency [13] | Potency [2] | Potency [3] | Potency [5] | Potency [6] | Potency [7] | outcome [8] | max response [9] -7.12% | Potency [14] | Potency [15] | Potency [10] | Potency [20] | Potency [16] | Potency [11] | Potency [17] | Potency [18] | Potency [12] | Potency [19]

COC1CCCC(C)OC(=O)Cc2cc(O)cc(O)c2C(=O)C1 (stereo not given)
active: Potency [8] 14.3 µM | Potency [9] 4.04 µM | Potency [18] 11.2 µM
inactive: Potency [1] | Potency [13] | Potency [2] | Potency [6] | Potency [7] | Potency [15] | Potency [10] | Potency [17] | Potency [12]

CC1=CC2OC3CC(O)[C@](C)([C@@]2(C)C(O)C1=O)[C@]31CO1 (stereo not given in full)
inactive: Potency [1] | Potency [13] | Potency [2] | Potency [3] | outcome [4] | Potency [5] | Potency [6] | Potency [7] | Potency [15] | Potency [11]
active: Potency [8] 5.8 µM | Potency [9] 7.31 µM | Potency [20] 8.91 µM | Potency [16] 3.16 µM | Potency [18] 3.16 µM

C#C[C@]1(O)CC[C@H]2[C@@H]3CC[C@H]4Cc5nc6nc7ccccc7n6cc5C[C@]4(C)[C@H]3CC[C@@]21C
inactive: Potency [13] | Potency [2] | Potency [3] | Potency [5] | Potency [6] | Potency [7] | max response [8] 1.18% | Potency [14] | Potency [15] | Potency [10] | Potency [20] | Potency [16] | Potency [11] | Potency [17] | Potency [18] | Potency [19]
